Assay outcomes deposited in PubChem by National Center for Advancing Translational Sciences (NCATS).
Pf growth 48h: Primary qHTS for delayed death inhibitors of the malarial parasite plastid, 48 hour incubation; P. falciparum luciferase growth in erythrocytes, 48 h; Potency, µM (highest dose often 28.7 µM), for inactives: at the highest dose activity change, negative = inhibition, actives largely listed as inhibitors; 310,000 compounds, 5.9% hits; note: % is set by controls: 0 for no effect and ±100 for the full control effect
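Luciferase-expressing P. falciparum in infected erythrocytes (2% hematocrit, 0.1% parasitemia final) in RPMI 1640/0.5% Albumax were exposed to compound for 48 hours at 37 C, 5% CO2; growth read as luminescence.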
AMA1 RON2 block: qHTS for Inhibitors of AMA1-RON; Towards Development of Antimalarial Drug Lead: Primary Screen | AlphaScreen AMA1-biotinylated RON2 peptide binding | Potency, µM (highest dose often 58.2 µM), inactives show top-dose activity change, negative = inhibition, actives largely listed as inhibitors | 360,000 compounds, 0.2% hits | AID 720542, 2013;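 note: 0% = vehicle wells and -100% = peptide control; nearly all actives have a fitted effect of over 45% in size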
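AMA1 (3D7) with his tag at 25 nM final met compounds first, then biotinylated RON2 peptide at 25 nM; detection used donor plus acceptor beads, 10 µg/mL apiece, read by AlphaScreen after 30 min at room temperature.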
Pf growth 96h: Primary qHTS for delayed death inhibitors of the malarial parasite plastid, 96 hour incubation; P. falciparum luciferase reporter growth, 96 h; Potency, µM (top dose mostly 28.7 µM), for the others: top-dose activity change, negative = inhibition, usual class: inhibitors; 320,000 compounds, 6.9% hits; AID 504834, 2011; note: % is set by controls: 0 for no effect and ±100 for the full control effect
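Two parasite generations (96 h, 37 C, 5% CO2) of compound exposure in infected erythrocytes (0.05% parasitemia, 2% hematocrit). Luciferase-reporter P. falciparum; decreased luminescence indicates inhibited growth, aimed at apicoplast-acting delayed death.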
SARS PLpro yeast: qHTS of Yeast-based Assay for SARS-CoV PLP | S. cerevisiae expressing SARS-CoV PLpro, growth rescue | Potency, µM (doses to about 32.9 µM), for the others: top-dose activity, positive = growth rescue, actives largely listed as activators | 330,000 compounds, 0.19% hits; calls by dose curve; note: 0% is about no effect; nearly all actives have a fitted effect of over 55% in size
* marks the source's active call; other numbers are inactive results; ? = inconclusive; . = no result shown; ! = a repeat was not active; [ ] = dose if it differs, or a comment. Shown are actives, neighbours in structure and some others; about 9.4% of the full set was active somewhere. Unless noted, calls come from the whole dose curve; as a rule, active = well fitted curve in the direction sought with a large enough effect; inconclusive = small, poorly fitted or top-dose-only effect, or another doubt; inactive = no such curve, though single readings can be large; an effect the other way counts as inactive or inconclusive. Potency is the fitted concentration of half-maximal effect.

SMILES	Pf growth 48h	AMA1 RON2 block	Pf growth 96h	SARS PLpro yeast
CCC(C)Nc1nc(N)c([N+](=O)[O-])c(N2CCCCCC2)n1 (centres undefined)	?	-5%	?	-1%
CC1(C)Cc2c(c(N3CCOCC3)nc3sc4c(NCc5ccco5)nnnc4c23)CS1	?	-5%	10%	-9%
CN(C)CCCn1c(SCC(=O)N2c3ccccc3Sc3ccccc32)nc2ccccc2c1=O	10µM*	-28%	4.1µM*	-4%
COc1ccc(NC(=O)CSc2nnc(C3CC3)n2C)cc1	2%	2%	5%	0%
O=C(Cc1c[nH]c2ccccc12)N1CCc2ccccc21	-26%	-11%	10µM*	-11%
CCN(CC)c1cc(C)c2ccccc2n1	-1%	0%	-17%	?
CCN(CC)c1ccc(/C=N/NC(=S)NCc2ccccc2)c(O)c1	0%	5%[11.6 µM]	?	10µM*
Cc1noc(C)c1CC(=O)Nc1ccc2c(c1)OCO2	-15%	-1%	22%	1%
CCOC(=O)c1c(-c2ccccc2)csc1NC(=O)CSc1nc(N)cc(N)n1	3%	8%	3.3µM*	5%
CCOC(=O)c1cnc(-n2nc(C)cc2C)nc1NCCO	?	83%	36%	-1%
CCc1c(C)[nH]c2ccc(C)cc2c1=O	1.7µM*	-8%	13%	-6%
CCN(CC(=O)NCc1ccc(Cl)cc1)C(=O)CNS(=O)(=O)c1ccc(NC(C)=O)cc1	12µM*	-11%	?	-1%
Cc1cc(C)cc(NC(=O)CCCCCN2C(=O)[C@@H]3Cc4ccccc4CN3C2=O)c1	1%	-7%	?	2%
COC(=O)c1ccc(O)c(Sc2cc(C(=O)OC)ccc2O)c1	9%	13%	-26%	.
CCN(CC)S(=O)(=O)c1ccc(/C=C/C(=O)Nc2ccc(Br)cc2F)cc1	12µM*	4%	5.2µM*	9%
O=C(C[C@@H]1C[C@@H]2c3cc(NS(=O)(=O)c4ccc(F)cc4)ccc3O[C@@H]2[C@H](CO)O1)NCc1ccc(Oc2ccccc2)cc1	.	0%	.	.
O=C1N=c2ccccc2=C1c1c(O)[nH]c2c(C(F)(F)F)cccc12	-2%	-4%	?	-9%
CCOc1ccc(S(=O)(=O)N2CCN(C(=O)c3oc4ccc(OC)cc4c3C)CC2)cc1	10µM*	0%	?	-3%
O=C(CSc1nnc(-c2ccccc2F)n1C1CCCCC1)Nc1cc(C(=O)O)ccc1Cl	.	3%	.	-1%
Cc1cc(C)n(-c2ccc(C(=O)C(C#N)c3nc4ccccc4n3C)cc2)n1 (centres undefined)	18%	15%	9.3µM*	4%
O=[N+]([O-])c1ccc(C[n+]2cc(-c3ccc(Cl)c(Cl)c3)n3c2CCCCC3)cc1	?	9%	?	-1%
CCCCSCCCNC(=O)c1ccc(CS(=O)(=O)c2ccc(OC)cc2)o1	?	-21%	?	-1%
Cc1ccc2c(c1)c1c3n2CCN(CCC(=O)O)C3CCC1 (centres undefined)	28%	-15%	-26%	0%
C=CCN(c1ccccc1)S(=O)(=O)c1cccc(C(=O)OCC(=O)NCCOC)c1	108%	0%	24%	0%
O=S(=O)(c1cc(Cl)ccc1Cl)n1nnc2ccccc21	.	-4%	-13%	4%
SMILES	Pf growth 48h	AMA1 RON2 block	Pf growth 96h	SARS PLpro yeast
CC1CC(c2ccccc2)n2nc(NC(=O)c3ccco3)nc2N1 (centres undefined)	12%	52%	8.3µM*	4%
Cc1ccccc1-n1nc2c(c1NC(=O)/C=C\c1ccc3c(c1)OCO3)CSC2	?	-4%	12µM*	-25%
CCN1C(=O)/C(=C2\C=Cc3ccccc3N2CC)SC1=S	-4%	1.2µM*	?	-3%
COc1ccc(/C=N\NC(=O)c2ccccc2Br)cc1COc1c(F)c(F)cc(F)c1F	35%	0%	11%	-5%
COC(=O)[C@H](Cc1ccccc1)NC(=O)O[C@@H]1C(=O)c2cc(OC)ccc2O[C@H]1c1ccc(OC)c(Br)c1	28%	.	?	3%
CCOC(=O)c1c(NC(=S)Nc2cc([N+](=O)[O-])ccc2OC)sc2c1CCCCC2	43%	.	?	24%
Nc1ccc(C(=O)NCC(=O)O)cc1	12µM*!	0%	9.3µM*!	.
COc1ccc(C(O)(CCC(C)C)C(CN2CCOCC2)c2ccc(Cl)cc2)cc1 (centres undefined)	1.7µM*	-3%	-24%	-6%
CCOC(=O)c1nnc2cc(-c3ccccc3)nn2c1C	.	0%	15µM*	-5%
COc1ccc(S(=O)(=O)N2CCC(C(=O)N[C@@H](C)C(=O)NC3CCCC3)CC2)cc1	22%	-14%	-10%	2%
Cc1c(C(=O)OCCOc2ccc(Br)cc2)sc(=S)n1C	1%[5.75 µM]	-8%	-6%	1%
Cc1oc(-c2ccccc2F)nc1CS(=O)(=O)CC(=O)NCCCN1CCc2ccccc2C1	?	-9%	8.3µM*	-4%
CCCn1c(CCC(=O)O)ccc1-c1ccccc1	0%	-9%	-14%	2%
Cc1ccc(S(=O)(=O)Cc2nnnn2-c2ccccc2)cc1	-4%	-4%	6.6µM*	2%
Cc1onc(-c2ccccc2Cl)c1C(=O)Nc1ccccc1C(=O)NC(C)C	?	-9%	47%	-6%
CCCc1cc(=O)n2[nH]c(NCc3c(Cl)cccc3Cl)nc2n1	-12%	2%	.	3%
Cc1ccc(C(=O)N/N=C/c2c(O)ccc3ccccc23)cn1	3.7µM*	48%	8%	-10%
COc1ccc(C2c3ccc4ccccc4c3Oc3ncn(CCCN(C)C)c(=N)c32)cc1 (centres undefined)	1.7µM*	-3%	1.7µM*	-1%
Cc1ncc(CO)c(/C=N/Nc2ccc(C(F)(F)F)cn2)c1O	?	-17%	2.3µM*	7%
c1c(CC2CCCC2)nnn1C[C@H]1CC[C@@H]([C@@H]2CC[C@H](Cn3cc(CC4CCCC4)nn3)O2)O1	-15%	-6%	11%	2%
CC1(C)SC2c3ccccc3C(=O)N2[C@@H]1C(=O)NC1CCCC1 (some centres undefined)	?	-1%	-1%	-2%
CCCOc1ccc(C(=O)O)cc1	0%	5%	1%	-2%
CN(C)CC(O)COC(c1ccc(Cl)cc1)c1ccc(Cl)cc1 (centres undefined)	?	4%	?	-7%
COC(=O)c1ccc(/C=C/c2c(-c3ccc(OC)cc3)oc3ccc(N4CCOCC4)cc23)cc1	?	3%	3.7µM*	1%
Cc1ccc(-n2nc3c(c2NC(=O)/C=C\c2ccc4c(c2)OCO4)CSC3)c(C)c1	?	-8%	13µM*	10%
CCc1c(C)nc2cc(-c3ccc(OC)c(OC)c3)nn2c1N1CCCC1	13µM*	-2%	0%	-29%
COc1ccc(C)cc1NC(=O)C(c1ccccc1)N1CCN(CC(=O)NC2CC2)CC1 (centres undefined)	2.3µM*	-23%	2.1µM*	4%
CC[C@]12c3[nH]c4ccccc4c3CCN1C(=O)C(CC(=O)NCC13CC4CC(CC(C4)C1)C3)C[C@@H]2C(=O)N1CCN(C(=O)C2CC2)CC1 (some centres undefined)	.	-10%	.	5%
